This note sets out measurements from PubChem BioAssay AID489028 (Sanford-Burnham Center for Chemical Genomics, 2010).

The whole screen tested about 10,000 compounds, of which about 5,600 (56%) were called active. So high a share suggests a set chosen from earlier hits. Only a sample is shown. Unmarked numbers belong to inactive results. Cut-off read from the data, not from the text of the source: active = inhibition above about 40%; inactive = the rest.

For this assay, the target named is Protein Mdm4 (Homo sapiens) + E3 ubiquitin-protein ligase Mdm2 (Homo sapiens) (UniProt O15151+Q00987). The experiment in a line: Mdm2-MdmX complex disruptors, retested hits, confirmation, luminescence, single concentration (AID 489028). To be noted: Mdm2-MdmX binding, luminescent assay; at 8 µM; stronger effect = higher value.
Protein Mdm4 (Homo sapiens) + E3 ubiquitin-protein ligase Mdm2 (Homo sapiens), sequence (O15151 whole entry, looked up): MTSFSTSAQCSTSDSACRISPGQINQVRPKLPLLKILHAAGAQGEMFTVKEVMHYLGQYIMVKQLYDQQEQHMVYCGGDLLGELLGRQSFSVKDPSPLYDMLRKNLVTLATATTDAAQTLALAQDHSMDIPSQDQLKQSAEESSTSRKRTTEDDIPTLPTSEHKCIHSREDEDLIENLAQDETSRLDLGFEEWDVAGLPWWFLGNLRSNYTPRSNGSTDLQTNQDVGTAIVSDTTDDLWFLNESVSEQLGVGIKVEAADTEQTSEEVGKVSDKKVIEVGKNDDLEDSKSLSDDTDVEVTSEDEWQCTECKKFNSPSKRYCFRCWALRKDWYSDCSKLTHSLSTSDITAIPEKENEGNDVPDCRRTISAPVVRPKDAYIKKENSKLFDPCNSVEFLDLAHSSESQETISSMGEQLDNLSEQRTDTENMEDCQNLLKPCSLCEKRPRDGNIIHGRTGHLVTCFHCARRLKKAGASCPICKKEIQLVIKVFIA
Protein Mdm4 (Homo sapiens) + E3 ubiquitin-protein ligase Mdm2 (Homo sapiens), sequence (Q00987 whole entry, looked up): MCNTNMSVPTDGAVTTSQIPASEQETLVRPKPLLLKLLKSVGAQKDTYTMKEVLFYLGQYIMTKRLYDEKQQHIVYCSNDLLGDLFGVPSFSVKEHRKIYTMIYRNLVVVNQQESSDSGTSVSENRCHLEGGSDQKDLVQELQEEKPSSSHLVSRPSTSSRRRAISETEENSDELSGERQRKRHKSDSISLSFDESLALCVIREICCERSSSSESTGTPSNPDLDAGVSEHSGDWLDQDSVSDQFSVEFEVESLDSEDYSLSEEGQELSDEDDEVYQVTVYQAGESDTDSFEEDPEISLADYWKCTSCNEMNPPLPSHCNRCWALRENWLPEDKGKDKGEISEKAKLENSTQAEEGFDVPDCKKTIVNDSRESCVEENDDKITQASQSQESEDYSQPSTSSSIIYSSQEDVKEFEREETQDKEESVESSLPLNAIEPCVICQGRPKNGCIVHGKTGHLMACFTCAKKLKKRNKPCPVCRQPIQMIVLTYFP
With `O=C1NC(=O)N(CCc2ccc(F)cc2)C(=O)/C1=C/C=C/c1ccccc1`, the inhibition (commonly the drop in the measured response relative to a control, in per cent) was 57.2% (active). For `O=c1c2ccccc2nc(/C=C/c2ccc(F)cc2)n1-c1ccccc1O`, the inhibition is 31%.

Regarding `CNC(=O)O/N=C(\N)Cc1csc2ccc(Cl)cc12`, the inhibition was 90.3% (active).

In the case of `CCCCC(=O)N/N=C/c1c(O)n(CCC2=CCCCC2)c(=O)[nH]c1=O`, the inhibition is 20.9%.

Turning to `O=Cc1cn(Cc2ccc(F)cc2Cl)c2ccccc12`, the inhibition is 28%.

In the case of `N#CC1=C(N)Oc2c(c(=O)oc3ccccc23)C1c1ccccc1OC(=O)c1cccs1` (stereo not drawn), the inhibition is 15.1%.

For `CNCC(O)c1cc(F)c(OCc2ccccc2)c(OCc2ccccc2)c1F` (stereo not drawn), the inhibition was 17.8%.

In the case of `CC1(C)Cc2c(C#N)c(N3CCNCC3)nc(-c3ccco3)c2CS1`, the inhibition was 24.1%. Consider `O=C(c1cc2nc(-c3ccccc3)cc(-c3ccccc3)n2n1)N1CCC2(CC1)OCCO2`, for which the inhibition is 16.3%. In the case of `Cc1cc2ccccn2c1C(C[N+](=O)[O-])c1c(F)cccc1Cl` (stereo not drawn), the inhibition was 99.1% (active).

Take `CCCCCn1c(=O)c(C(=O)NCc2ccccc2)c(O)c2ccccc21`: the inhibition was 5.2%.

Turning to `COC(=O)C1=C(c2ccc(F)cc2OCc2ccccc2)C[C@@H]2CC[C@H]1N2C(=O)NCc1ccc(Cl)cc1`, the inhibition is 31.1%. As for `O=C1C2(Cl)C3(Cl)C4(Cl)C(Cl)(Cl)C5(Cl)C3(Cl)C1(Cl)C5(Cl)C24Cl` (stereo not drawn), the figure is 49.5% (active); as for `CCCCCCCCCCCCn1ccc(=N)cc1`, 98.3% (active); as for `COC(=O)C1=C(c2ccc(F)cc2OCc2ccccc2)C[C@@H]2CC[C@H]1N2C(=O)NCc1ccc2[nH]ccc2c1`, 18.9%. Turning to `CCOc1ccc(-c2cc(C)[n+](CCN(CC)CC)c(-c3ccc(OCC)cc3)c2)cc1`, the inhibition is 84.5% (active). Consider `CNC(=O)O/N=C(\N)Cc1csc2ccccc12`, for which the inhibition was 52.6% (active). For the molecule `CC(Cc1ccccc1)NCCC(c1ccccc1)c1ccccc1` (stereo not drawn), the inhibition is 19.1%.
